Bioassay records (PubChem BioAssay)
This is a sample that favours compounds with a hit; in the whole collection about 4.3% have one here.
HSF1 inhib: HSF1 inhibition. NIH3T3-HGL HSE-luciferase, MG132-induced, luminescence 8 h; active compounds read low. activity change, negative = inhibition, % at 7.5 µM (by protocol). hit rate 0.77% among 300,000. AID 2098;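 active means more than half of replicate wells show activity change below -50%, luminescence cut by over half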;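 further: luciferase reports HSF-1 transcriptional activity via heat shock element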
SMARCA2 activ: increases SMARCA2 function in MMTV reporter cells. AID 652017. hit rate 1% among 370,000. activation, % at 9.1 µM. MG213 cells, MMTV-luciferase reporter, dexamethasone, overnight; in the data active means activation above about 7.8%
esBAF inh: inhibitors of esBAF chromatin remodeling in mouse ES cells; Bmi1-luciferase knock-in reporter, 24 h; 100% = twice the neutral-well signal; reporter increase, % at 12.5 µM; hit rate 2% among 350,000; in the data active means activation above about 40%;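 further: a rise in the Bmi1 reporter signal indicates esBAF inhibition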
HSF-1 act: increases HSF-1 driven luciferase reporter signal | NIH3T3-HGL HSF-1 luciferase reporter, MG132, 8 h; 100% = twice DMSO control signal | activation, % at 9 µM | hit rate 1.7% among 300,000;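 active means mean replicate activation of at least 50% with a set share of replicates each reaching 50%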
Wnt act: Wnt/beta-catenin pathway activation | Wnt/beta-catenin reporter cell assay, activator, plate reader | activation, % at 9.35 µM | hit rate 1.2% among 300,000 | AID 743398; in the data active means activation above about 30%, passing the limit was not always enough
MITF act: increases MITF-driven TRPM1 promoter luciferase signal. SK-MEL-5 TRPM1-promoter luciferase, 24 h; % of positive control, neutral wells = 0. activation, % at 12.5 µM. hit rate 0.75% among 300,000. AID 588334;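 active means mean activation of at least 80% with every replicate also reaching 80%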
Large screens that a line does not name were inactive.

Cc1cc(C)cc(NC(=O)CSc2nc3ccncc3[nH]2)c1	none (no result: MITF act)
CCS(=O)(=O)Nc1ccc2c(c1)C(=O)N(C)C[C@H](OC)[C@@H](C)CN(Cc1ccccn1)[C@H](C)CO2	none (no result: HSF1 inhib, SMARCA2 activ, HSF-1 act, Wnt act, MITF act)
CO[C@H]1CN(C)C(=O)c2ccc(NC(C)=O)cc2OC[C@@H](C)N(C(=O)C2CCCCC2)C[C@H]1C	none (no result: HSF1 inhib, SMARCA2 activ, HSF-1 act, Wnt act, MITF act)
C[C@H](CO)N1C[C@H](C)[C@@H](CN(C)C(=O)Cc2ccccc2)OCCCC[C@H](C)Oc2ccc(NC(=O)c3ccccc3)cc2C1=O	none (no result: HSF1 inhib, SMARCA2 activ, HSF-1 act, Wnt act, MITF act)
CO[C@@H]1CN(C)C(=O)c2ccc(NC(=O)NC(C)C)cc2OC[C@@H](C)N(Cc2ccccc2)C[C@@H]1C	none (no result: HSF1 inhib, SMARCA2 activ, HSF-1 act, Wnt act, MITF act)
COc1ccc(C2CC(=O)c3c(O)cc(O)cc3O2)cc1O (stereo not given)	esBAF inh 52.0 (no result: HSF1 inhib, HSF-1 act)
CCOC(=O)c1ccc(S(=O)(=O)NCCNCc2ccccc2)cc1	Wnt act 39 (no result: HSF1 inhib, HSF-1 act)
C/C=C/c1ccc([C@H]2[C@@H](CO)N(C(=O)NC(C)C)[C@H]2CN(C)C(=O)CC)cc1	none (no result: HSF1 inhib, SMARCA2 activ, HSF-1 act, Wnt act, MITF act)
O=C(OCc1cc(=O)n2ccsc2n1)c1ccc(O)cc1O	esBAF inh 54.4 (no result: HSF1 inhib, HSF-1 act)
Cc1cc(N=Nc2ccc(Cl)cc2)cc(CN2CCOCC2)c1O	none
COc1cccc(NC(=O)N2C[C@@H](O)COC[C@@H]3O[C@H](CC(=O)NCc4ccccc4F)CC[C@H]32)c1	none (no result: HSF1 inhib, SMARCA2 activ, HSF-1 act, Wnt act, MITF act)
O=C(c1noc2c1CCCCC2)N1CCOCC1	none (no result: SMARCA2 activ, esBAF inh)
O=C(c1cc(-c2cccc(O)c2)on1)N1CCCCCC1	Wnt act 37.1, MITF act 93.3
CCN(C(=O)CN(C)Cc1c(F)cccc1Cl)c1c(N)n(Cc2ccccc2)c(=O)[nH]c1=O	none (no result: esBAF inh)
O=C1c2ccccc2-c2nnc(-c3ccc(O)cc3)cc21	none (no result: esBAF inh)
CC(=O)c1ccc(OCc2cc(C(=O)N(C)Cc3ccon3)no2)cc1	none
O=C(Cc1ccc([N+](=O)[O-])cc1)N1N=C(C2CC2)CC1(O)C(F)(F)F (stereo not given)	HSF-1 act 68 (no result: esBAF inh)
Cc1[nH]c2ccccc2c1C(C[N+](=O)[O-])c1cccs1 (stereo not given)	HSF1 inhib -74.7 (no result: esBAF inh)
Cc1cc(/C=C2\C(=N)N3N=CSC3=NC2=O)c(C)n1Cc1ccccc1	Wnt act 36
COC(=O)N(C)C[C@@H]1OCc2cn(nn2)CCCC(=O)N([C@@H](C)CO)C[C@@H]1C	none (no result: HSF1 inhib, SMARCA2 activ, HSF-1 act, Wnt act, MITF act)
COC(=O)Nc1[nH]ncc1[N+](=O)[O-]	none (no result: esBAF inh)
Cc1noc(C)c1NC(=O)Nc1ccc2c(c1)C(=O)N([C@@H](C)CO)C[C@@H](C)[C@@H](CN(C)CC1CC1)OCCCC[C@@H](C)O2	none (no result: HSF1 inhib, SMARCA2 activ, HSF-1 act, Wnt act, MITF act)
CCN1C(=O)/C(=C2\C=Cc3cc(C)ccc3N2CC)OC1=S	none (no result: Wnt act)
CCOC(=O)Cn1c(=O)oc2cc(S(=O)(=O)NCCC(C)C)ccc21	HSF1 inhib -69.9
CC(C)(C)c1ccc(-c2nnc(N)o2)cc1	esBAF inh 58.4, Wnt act 42.5
COc1ccccc1/C=C/C=C1N=C(/C=C/c2ccc(Cl)cc2)OC/1=O	none (no result: esBAF inh)
Cc1cc(Cl)c(S(=O)(=O)N/N=C/c2ccc3c(c2)OCO3)c(Cl)c1	none
O=C(Nc1ccc(Cl)cn1)c1cccc(F)c1	none (no result: Wnt act)
O=[N+]([O-])c1cc([N+](=O)[O-])c2cc3ccccc3nc2c1	HSF-1 act 139
COC(=O)/C(=C/c1cccnc1)NC(=O)c1ccccc1	HSF-1 act 92.0 (no result: esBAF inh)
O=C(Nn1cnc2ccccc2c1=O)c1ccccc1Cl	none (no result: Wnt act)
Cc1cc(C(=O)NC2CCCN(Cc3ccc(Cl)cc3)C2)n(C)n1 (stereo not given)	HSF1 inhib -85
CN(C)/C=C1\C(=O)ON=C1c1ccccc1	none (no result: esBAF inh)
O=C(c1cc(-c2cccc(O)c2)on1)N1CCOCC1	Wnt act 44.9 (no result: MITF act)
CNC[C@@H]1OCCCC[C@H](C)Oc2ccc(NS(=O)(=O)c3ccc(C)cc3)cc2C(=O)N([C@H](C)CO)C[C@H]1C	esBAF inh 55 (no result: HSF1 inhib, SMARCA2 activ, HSF-1 act, Wnt act, MITF act)
